From PubChem
eIF4E 4G PPI: eIF4E–eIF4G protein interaction inhibitors, primary screen, biochemical, uHTS, TR-FRET, eIF4GI fragment | inhibition, % at 21.7 µM | hit rate 0.37% among 220,000 | Eukaryotic translation initiation factor 4E (Mus musculus) + Eukaryotic translation … | TR-FRET eIF4E-eIF4GI(517-606) binding, 2 h;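 active = inhibition above about 30%, limit read from the data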
Target sequence (P63073 whole entry, looked up, the tested form may be a part): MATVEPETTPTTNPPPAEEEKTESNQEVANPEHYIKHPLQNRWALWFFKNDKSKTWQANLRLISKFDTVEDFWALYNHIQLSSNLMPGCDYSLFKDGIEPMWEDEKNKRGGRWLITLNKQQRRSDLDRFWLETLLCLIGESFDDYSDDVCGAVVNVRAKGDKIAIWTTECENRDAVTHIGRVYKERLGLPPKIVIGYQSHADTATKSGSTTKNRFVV
Target sequence (Q04637 whole entry, looked up, the tested form may be a part): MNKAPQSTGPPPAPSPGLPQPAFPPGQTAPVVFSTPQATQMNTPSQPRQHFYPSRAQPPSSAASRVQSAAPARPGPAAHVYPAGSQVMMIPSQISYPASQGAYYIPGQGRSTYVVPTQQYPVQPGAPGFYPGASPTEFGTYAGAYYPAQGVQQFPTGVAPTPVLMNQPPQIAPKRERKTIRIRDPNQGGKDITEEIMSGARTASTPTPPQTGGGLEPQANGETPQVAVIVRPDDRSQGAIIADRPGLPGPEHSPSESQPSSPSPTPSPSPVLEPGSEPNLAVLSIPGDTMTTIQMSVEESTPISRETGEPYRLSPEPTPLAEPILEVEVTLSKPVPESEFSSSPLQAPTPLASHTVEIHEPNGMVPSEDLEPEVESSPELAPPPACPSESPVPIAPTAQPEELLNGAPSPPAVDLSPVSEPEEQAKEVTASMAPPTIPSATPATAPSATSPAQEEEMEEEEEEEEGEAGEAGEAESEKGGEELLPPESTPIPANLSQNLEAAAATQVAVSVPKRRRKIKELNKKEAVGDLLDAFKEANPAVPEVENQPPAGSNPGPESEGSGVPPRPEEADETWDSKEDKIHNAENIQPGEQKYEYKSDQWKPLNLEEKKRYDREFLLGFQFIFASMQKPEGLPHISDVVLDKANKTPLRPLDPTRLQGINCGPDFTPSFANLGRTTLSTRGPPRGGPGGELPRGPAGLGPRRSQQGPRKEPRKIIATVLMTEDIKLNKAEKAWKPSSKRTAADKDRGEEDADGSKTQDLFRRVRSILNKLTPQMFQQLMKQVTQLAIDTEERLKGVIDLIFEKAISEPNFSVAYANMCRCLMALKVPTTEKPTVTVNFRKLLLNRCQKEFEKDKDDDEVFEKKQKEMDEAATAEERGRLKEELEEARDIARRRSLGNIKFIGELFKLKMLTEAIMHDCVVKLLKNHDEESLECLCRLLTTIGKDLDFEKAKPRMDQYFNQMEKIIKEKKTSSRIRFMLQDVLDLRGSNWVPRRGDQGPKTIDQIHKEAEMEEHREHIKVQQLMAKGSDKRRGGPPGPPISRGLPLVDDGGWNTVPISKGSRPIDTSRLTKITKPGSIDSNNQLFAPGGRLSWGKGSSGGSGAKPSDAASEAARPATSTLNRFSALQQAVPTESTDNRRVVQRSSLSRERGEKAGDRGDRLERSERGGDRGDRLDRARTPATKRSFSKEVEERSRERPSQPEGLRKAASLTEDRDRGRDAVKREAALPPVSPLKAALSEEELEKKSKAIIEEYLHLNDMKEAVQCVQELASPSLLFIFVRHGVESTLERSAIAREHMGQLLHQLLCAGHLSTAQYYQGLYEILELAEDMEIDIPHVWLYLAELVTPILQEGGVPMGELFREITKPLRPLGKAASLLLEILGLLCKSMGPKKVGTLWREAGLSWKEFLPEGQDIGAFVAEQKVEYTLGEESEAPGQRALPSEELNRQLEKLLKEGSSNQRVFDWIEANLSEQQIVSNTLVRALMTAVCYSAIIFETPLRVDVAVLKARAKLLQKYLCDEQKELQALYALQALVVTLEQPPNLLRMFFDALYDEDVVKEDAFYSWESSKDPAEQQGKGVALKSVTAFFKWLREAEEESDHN
EP2 antag: human EP2 receptor antagonists, primary screen, TR-FRET cAMP, C6 glioma cells | Prostaglandin E2 receptor EP2 subtype (Homo sapiens), P43116 | inhibition, % at 25 µM | AID 1422, 2008 | C6 glioma cells expressing human EP2; cells stimulated with saturating PGE2 | hit rate 0.52% among 260,000;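 active = percent inhibition above 40 after rounding to a whole number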;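 also: rat C6 glioma host cells with rolipram phosphodiesterase inhibitor present; the protocol text gives 20 µM as final concentration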
PERK inh: block of dimerizer-induced PERK translation repression, primary screen, PERK inhibitor project, CHO PERK-DD cells, SEAP luminescence, HTS; CHO PERK-DD fusion, SEAP luminescence translation reporter; hit rate 0.17% among 220,000; inhibition, % at 5.6 µM; Eukaryotic translation initiation factor 2-alpha kinase 3 (Homo sapiens), Q9NZJ5;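 active = inhibition above the mean inhibition of all tested compounds plus 3 SD, set separately per screening campaign, cut at about 2.9% in these data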;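 also: PERK kinase domain activated by AP20187 dimerizer at 100 nM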
EP2 modulator: EP2 receptor modulators, cAMP readout, primary screen, cell-based, HTRF cAMP, PGE2 stimulation; EP2-expressing cells, cAMP HTRF FRET, PGE2 co-stimulation; induction, % at 25 µM; hit rate 0.83% among 260,000; AID 940, 2007;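 active = compounds whose cAMP rise, as percent of the full-agonist control response, exceeds 60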;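 also: rat C6 glioma line stably carrying human EP2 under a CMV promoter; the protocol text gives 20 µM as final concentration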
Large screens that a line does not name were inactive; ! = a repeat was not active; [ ] = dose if it differs, or a comment. Only some compounds are listed: those with a hit (about 1.8% of all), similar ones and a draw of the others.

COc1ccc(N=Nc2n(C)c3ccccc3[n+]2C)cc1	PERK inh 3.4
CCCC(C)c1nnc(NC(=O)C2CCCO2)s1 (centres undefined)	none
CCOC(=O)c1sc2ccccc2c1OC(=O)c1ccccc1	EP2 modulator 65
CC[C@@H]1C=C(C)C[C@H](C)C[C@H](OC)[C@H]2O[C@@](O)(C(=O)C(=O)N3CCCC[C@H]3C(=O)O[C@H](/C(C)=C/[C@@H]3CC[C@@H](O)[C@H](OC)C3)[C@H](C)[C@@H](O)CC1=O)[C@H](C)C[C@@H]2OC	PERK inh 95
Cc1ccc(N2C(=O)SC(Nc3ccc(S(N)(=O)=O)cc3)C2=O)cc1 (centres undefined)	none (no result: eIF4E 4G PPI, PERK inh)
COC(=O)c1cc2nc(-c3ccccc3)cc(C)n2n1	none
O=c1cc(CCl)nc2sc3ccccc3n12	eIF4E 4G PPI 40
O=C(COC(=O)c1ccc(=O)[nH]c1)Nc1cccc(S(=O)(=O)N2CCOCC2)c1	PERK inh 2.9
CC(=O)N1CCc2cc(-c3nc(NC(=O)c4c(C)nn(-c5ccccc5)c4Cl)sc3C)ccc21	none (no result: eIF4E 4G PPI, PERK inh)
CC(C)NC(=S)NC(=O)c1ccc(-c2ccccc2)cc1	none
O=C(O)CCCn1cc(NC(=O)c2cc(F)c(F)cc2Cl)cn1	EP2 modulator 61
COC(=O)c1ccc(OCC(=O)c2ccc(O)cc2O)cc1	none
CCn1c(=O)c(C(=O)NCCc2ccccc2)c(O)c2ccccc21	EP2 modulator 61
Cc1ccc(NC(=O)COC(=O)CCc2c[nH]c(=O)[nH]2)cc1	PERK inh 4.0
CC(C)C(=O)Nc1ccc(NC(=O)c2ccccc2)nc1	none (no result: eIF4E 4G PPI, PERK inh)
O=C(CN1C(=O)[C@H]2CCCN2C(=O)c2ccccc21)Nc1cccc2ccccc12	none (no result: eIF4E 4G PPI, PERK inh)
Cc1cccc(C)c1NC(=O)CSc1nc(C)c(C)c(=O)[nH]1	none (no result: eIF4E 4G PPI, PERK inh)
COc1cc(C2SCCCCCCCCCCSC(c3ccc(O)c(OC)c3)SCCCCCCCCCCS2)ccc1O (centres undefined)	EP2 antag 41 (no result: eIF4E 4G PPI, PERK inh)
CCn1c2c(c3cc(Br)ccc31)CCC/C2=N\O	none
FC(F)(F)c1ccccc1-n1c(CN2CCCCC2)n[nH]c1=S	eIF4E 4G PPI 85
c1ccc(CSc2nnc3c4ccccc4c4ccccc4c3n2)cc1	EP2 antag 55!
CCOc1ccc2nc(Cl)c(C3CC(c4ccco4)=NN3S(C)(=O)=O)cc2c1 (centres undefined)	none
NNC(=O)c1ccc(Oc2cc(Cl)cc(Cl)c2)o1	none
Cc1ccc(N=Cc2nc(-c3ccc(C)cc3)oc2O)cc1	eIF4E 4G PPI 66
CC(=O)c1sc(-c2ccc(F)cc2)cc1NS(=O)(=O)c1ccc(C)cc1	none
Cc1ccc(-n2sc3ccccc3c2=O)cc1	eIF4E 4G PPI 45
CN(C)Cc1ccc(-c2cc3onc(-c4ccccc4)c3c(=O)n2C)cc1	EP2 antag 44 (no result: eIF4E 4G PPI, PERK inh)
CC(C)CCNC(=O)C(c1ccco1)N(Cc1ccccc1)C(=O)c1snc(C(N)=O)c1N (centres undefined)	none
CCC(C)C(=O)Nc1ccc([N+](=O)[O-])cc1OC (centres undefined)	none
Cc1cccc(N2CCN(CC(=O)Nc3sc4c(c3C#N)CCCC4)CC2)c1C	none (no result: eIF4E 4G PPI, PERK inh)
CCC(=O)Nc1nc2ccc(F)cc2s1	none (no result: eIF4E 4G PPI, PERK inh)
CC(C)Oc1ccccc1Cn1c(=O)sc2ccccc21	EP2 modulator 83 (no result: eIF4E 4G PPI, PERK inh)
COc1ccc(-c2cc([C@H]3[C@@H]4C=CCC[C@@]4(C)C(=O)N3Cc3ccccc3)ccc2F)cc1	eIF4E 4G PPI 45 (no result: PERK inh)
CCOC(=O)c1csc(N)c1-c1ccc([N+](=O)[O-])cc1	EP2 modulator 63
CCOC(=O)c1c(NC(=O)CSc2nnc(C)c(=O)[nH]2)sc(C)c1-c1ccc(C)cc1	none
CCOC(=O)C(C)n1nc(C)n2c(cc3sc(C)cc32)c1=O (centres undefined)	none (no result: eIF4E 4G PPI, EP2 antag, PERK inh)
CCC(C)(C)C(=O)Nc1ccc(S(=O)(=O)N2CCCC2)cc1	none (no result: eIF4E 4G PPI, PERK inh)
COc1ccccc1NC(=O)N(CCN1CCOCC1)Cc1cc2c(C)ccc(C)c2[nH]c1=O	none (no result: eIF4E 4G PPI, PERK inh)
C=C(C)C1Cc2c(C)nn(-c3ccccc3)c2C1 (centres undefined)	EP2 modulator 61
O=C(Nc1cc(Cl)ccc1Cl)C1CCN(C(=O)c2cccs2)CC1	none (no result: eIF4E 4G PPI, PERK inh)
CSc1nc2ccccc2n1Cc1c(Cl)cccc1Cl	EP2 modulator 65
CCCCc1ccc(Nc2nc(CCC)cc(=O)[nH]2)cc1	EP2 modulator 61
CCCCOC(=O)CN1C(=O)c2ccc(C(=O)OCCCC)cc2C1=O	EP2 modulator 63
CC(=O)Cn1cnc2c1c(=O)n(C)c(=O)n2C	none (no result: eIF4E 4G PPI, PERK inh)
O=C(Nc1cccc(Br)c1)/C(=C\c1cccnc1)NC(=O)c1cccs1	none (no result: eIF4E 4G PPI, PERK inh)
Cc1cc2ccccc2n2c(=O)n(CC(=O)NCc3ccco3)nc12	none (no result: eIF4E 4G PPI, EP2 antag, PERK inh)
Cc1ccc2cc(C#N)c(SCC(=O)NCCc3ccccc3)nc2c1C	none (no result: eIF4E 4G PPI, PERK inh)
S=C(Nc1ccc(Cl)cc1)N1CCC(c2nc3ccccc3[nH]2)CC1	none (no result: eIF4E 4G PPI, PERK inh)
C=C(C)C1Cc2c(C)nn(-c3cccc4ccccc34)c2C1 (centres undefined)	none
O=C(O)CCCCCCC1C(=O)NC(=O)N1CCC(O)C1CCCCC1 (centres undefined)	EP2 modulator 106
COC(=O)c1c(NC(=O)c2ccco2)sc2c1CCC2	none
O=c1[nH]c2cc3c(cc2cc1CN(Cc1cccs1)Cc1nnnn1C1CCCCC1)OCCO3	none (no result: eIF4E 4G PPI, PERK inh)
COc1ccc(C(=O)NC(=S)Nc2ccc(S(=O)(=O)Nc3nccs3)cc2)cc1	EP2 antag 49 (no result: eIF4E 4G PPI, PERK inh)
COc1cc(C2C3CN(C)CC=C3C(C#N)=C(N)C2(C#N)C#N)ccc1OCC(N)=O (centres undefined)	none (no result: eIF4E 4G PPI, PERK inh)
O=C(O)c1ccc(Oc2ccccc2)o1	EP2 modulator 70
CC1CC(C)CN(C(=O)/C(=C\c2ccccc2)c2ccccc2)C1 (centres undefined)	EP2 modulator 63
O=C(O)c1cccc(NC(=S)NC(=O)c2ccc(-c3ccc(Cl)cc3)o2)c1	EP2 modulator 64
CN(C(=S)SCC1=CCS(=O)(=O)C1)C1CCS(=O)(=O)C1 (centres undefined)	none (no result: eIF4E 4G PPI, PERK inh)
COc1ccc(OC)c(CCNC(=O)Cn2sc3nc(C)cc(C)c3c2=O)c1	EP2 antag 112
O=C(Nc1ccccc1-c1ccccc1)c1cnccn1	EP2 modulator 66!
COc1ccc(-n2c(COc3ccc(C)cc3)nnc2SCc2ccc(C#N)cc2)cc1	none
CCc1ccc2c(c1)c1n[nH]c(=S)nc1n2CC	none (no result: eIF4E 4G PPI, PERK inh)
Cc1c(O)nc2sc3ccccc3n2c1=O	PERK inh 4.4
O=C(O)c1cccc(NC(=S)NC(=O)c2ccc(-c3ccccc3)cc2)c1	none
O=C(NNc1nc(-c2ccc3c(c2)Cc2ccccc2-3)cs1)c1ccccc1	none (no result: eIF4E 4G PPI, PERK inh)
O=C(Cc1cccs1)Nc1ccc(S(=O)(=O)N2CCCC2)cc1	eIF4E 4G PPI 33
O=C(O)CCCn1cc(NC(=O)c2cccc(F)c2)cn1	none
Cc1cccc(OCc2nnc(SCC(=O)N(C(C)C)C(C)C)n2C)c1C	none (no result: eIF4E 4G PPI, PERK inh)
CN(C)c1ccc(N=c2sc3ccccc3n2C)cc1	eIF4E 4G PPI 38[fluorescence artefact?]
CCc1nnc(NS(=O)(=O)c2ccc(NC(=S)NC(=O)/C=C/c3ccc(OC)cc3)cc2)s1	EP2 antag 104
COCCCN1C(=O)C(O)=C(C(=O)c2ccco2)C1c1ccc(O)c(OC)c1 (centres undefined)	none (no result: eIF4E 4G PPI, PERK inh)
